Assay results as given in PMC7862700, “An all-to-all approach to the identification of sequence-specific readers for epigenetic DNA modifications on cytosine”.

What was measured:
Test in all cases: DAPPL (digital affinity profiling via proximity ligation, sequencing); 10 mM Tris-HCl pH 7.5, 50 mM NaCl, 1 mM DTT, 4% glycerol, room temperature, 30 min; GST-TFs on glutathione beads, 16-mer random dsDNA library, 0.1% formaldehyde crosslink after washing; high values mean tight binding
FEV = target: T1, FEV (Homo sapiens, UniProt Q99581 1-238); conditions: protein: recombinant; tags: N-terminal GST; dsDNA, one strand shown
T1 sequence: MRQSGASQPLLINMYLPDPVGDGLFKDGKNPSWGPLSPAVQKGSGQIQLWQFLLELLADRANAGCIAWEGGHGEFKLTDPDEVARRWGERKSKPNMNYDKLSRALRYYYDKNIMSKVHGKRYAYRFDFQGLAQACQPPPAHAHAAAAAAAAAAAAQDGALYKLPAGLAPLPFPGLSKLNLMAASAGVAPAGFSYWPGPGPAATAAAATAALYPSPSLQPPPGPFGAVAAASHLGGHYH
Summary of the method: (§1)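 After expression in yeast as GST fusions, human transcription factors were bound to glutathione beads, DNA-barcoded and mixed with a tag-only sample. The pools were incubated with 200 nmole of a 16-mer random double-stranded DNA library in Tris/NaCl/DTT/glycerol buffer (30 min, room temperature), washed and crosslinked with 0.1% formaldehyde. Proximity ligation with BsaI/T4 ligase ran for 1 h at 37 °C, before PCR amplification and sequencing on an Illumina NextSeq500. Binding signal is a hexamer's read frequency for a factor divided by its frequency for the tag-only sample.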

ETV5 = ETV5 (Homo sapiens, UniProt P41161 1-510); conditions: protein: recombinant; tags: N-terminal GST; dsDNA, one strand shown
Sequence of ETV5 (P41161 whole entry): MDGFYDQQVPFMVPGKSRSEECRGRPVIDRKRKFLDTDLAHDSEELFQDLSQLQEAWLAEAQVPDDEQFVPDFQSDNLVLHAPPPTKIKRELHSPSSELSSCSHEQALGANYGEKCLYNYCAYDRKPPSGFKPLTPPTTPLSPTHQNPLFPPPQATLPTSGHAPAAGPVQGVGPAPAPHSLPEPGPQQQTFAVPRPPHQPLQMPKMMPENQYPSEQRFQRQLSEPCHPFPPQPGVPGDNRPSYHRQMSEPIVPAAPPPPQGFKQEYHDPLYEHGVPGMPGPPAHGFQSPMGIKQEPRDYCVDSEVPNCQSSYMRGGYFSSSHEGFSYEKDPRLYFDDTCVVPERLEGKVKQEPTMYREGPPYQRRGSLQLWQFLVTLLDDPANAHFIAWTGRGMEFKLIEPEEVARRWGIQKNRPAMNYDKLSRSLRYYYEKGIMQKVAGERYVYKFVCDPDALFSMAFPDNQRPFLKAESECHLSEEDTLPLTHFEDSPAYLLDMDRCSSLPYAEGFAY
Summary of the method: as §1

HSF1 = HSF1 (Homo sapiens, UniProt Q00613 1-529); conditions: protein: recombinant; tags: N-terminal GST; chain copies: 3; dsDNA, one strand shown
Sequence of HSF1 (Q00613 whole entry): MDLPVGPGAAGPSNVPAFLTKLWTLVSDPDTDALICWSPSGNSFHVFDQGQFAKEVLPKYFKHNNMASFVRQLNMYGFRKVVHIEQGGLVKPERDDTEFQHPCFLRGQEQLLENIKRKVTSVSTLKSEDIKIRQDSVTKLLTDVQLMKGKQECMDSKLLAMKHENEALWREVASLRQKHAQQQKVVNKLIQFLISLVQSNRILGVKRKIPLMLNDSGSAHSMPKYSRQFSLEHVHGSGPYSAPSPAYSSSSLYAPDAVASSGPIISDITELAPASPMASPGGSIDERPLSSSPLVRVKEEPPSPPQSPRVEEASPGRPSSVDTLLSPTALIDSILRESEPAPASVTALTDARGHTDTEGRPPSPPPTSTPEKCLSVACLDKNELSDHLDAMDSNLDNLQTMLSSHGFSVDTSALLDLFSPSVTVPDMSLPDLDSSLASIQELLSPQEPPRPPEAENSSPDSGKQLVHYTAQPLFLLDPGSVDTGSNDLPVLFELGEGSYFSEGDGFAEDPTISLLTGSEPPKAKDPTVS
Summary of the method: as §1

SPIC = target: T2, SPIC (Homo sapiens, UniProt Q8N5J4 1-248); conditions: protein: recombinant; tags: N-terminal GST; dsDNA, one strand shown
T2 sequence: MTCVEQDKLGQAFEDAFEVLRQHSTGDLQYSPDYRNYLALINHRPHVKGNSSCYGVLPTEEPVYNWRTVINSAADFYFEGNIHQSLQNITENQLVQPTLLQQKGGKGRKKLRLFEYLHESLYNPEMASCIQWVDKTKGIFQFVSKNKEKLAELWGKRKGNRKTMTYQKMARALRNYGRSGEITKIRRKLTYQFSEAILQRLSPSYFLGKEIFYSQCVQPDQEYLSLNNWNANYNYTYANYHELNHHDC
Summary of the method: as §1

ELF4 = ELF4 (Homo sapiens, UniProt Q99607 1-663); conditions: protein: recombinant; tags: N-terminal GST; dsDNA, one strand shown
Sequence of ELF4 (Q99607 whole entry): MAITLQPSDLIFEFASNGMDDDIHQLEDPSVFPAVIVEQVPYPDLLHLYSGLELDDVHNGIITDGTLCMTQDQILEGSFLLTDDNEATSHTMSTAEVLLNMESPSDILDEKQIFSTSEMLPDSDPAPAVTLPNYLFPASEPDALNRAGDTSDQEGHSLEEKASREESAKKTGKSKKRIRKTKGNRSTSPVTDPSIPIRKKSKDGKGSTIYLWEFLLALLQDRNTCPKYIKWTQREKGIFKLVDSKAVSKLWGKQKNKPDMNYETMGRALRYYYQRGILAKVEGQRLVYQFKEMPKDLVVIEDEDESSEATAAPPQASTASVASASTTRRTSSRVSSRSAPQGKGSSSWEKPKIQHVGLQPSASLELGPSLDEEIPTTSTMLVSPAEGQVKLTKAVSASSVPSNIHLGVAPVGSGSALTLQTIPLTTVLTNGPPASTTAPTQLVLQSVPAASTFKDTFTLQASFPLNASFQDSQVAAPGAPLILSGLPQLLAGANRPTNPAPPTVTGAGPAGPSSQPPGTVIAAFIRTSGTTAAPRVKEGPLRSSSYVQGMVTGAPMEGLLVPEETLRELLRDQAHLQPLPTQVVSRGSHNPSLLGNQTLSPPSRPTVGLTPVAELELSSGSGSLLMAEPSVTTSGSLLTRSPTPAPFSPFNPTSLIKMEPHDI
Summary of the method: as §1

ELK4 = target: T3, ELK4 (Homo sapiens, UniProt P28324-2 1-405); conditions: protein: recombinant; tags: N-terminal GST; dsDNA, one strand shown
T3 sequence: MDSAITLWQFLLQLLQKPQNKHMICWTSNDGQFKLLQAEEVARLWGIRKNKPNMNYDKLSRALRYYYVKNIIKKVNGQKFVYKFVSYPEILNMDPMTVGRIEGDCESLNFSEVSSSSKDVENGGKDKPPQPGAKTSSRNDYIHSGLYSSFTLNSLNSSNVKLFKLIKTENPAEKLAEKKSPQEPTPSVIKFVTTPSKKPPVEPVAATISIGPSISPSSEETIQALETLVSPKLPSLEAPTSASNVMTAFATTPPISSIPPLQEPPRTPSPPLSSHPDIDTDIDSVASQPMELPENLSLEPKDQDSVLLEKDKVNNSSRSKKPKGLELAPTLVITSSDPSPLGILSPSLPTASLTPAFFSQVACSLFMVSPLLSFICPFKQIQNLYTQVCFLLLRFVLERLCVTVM
Summary of the method: as §1

ETV2 = target: T4, ETV2 (Homo sapiens, UniProt O00321 1-342); conditions: protein: recombinant; tags: N-terminal GST; dsDNA, one strand shown
T4 sequence: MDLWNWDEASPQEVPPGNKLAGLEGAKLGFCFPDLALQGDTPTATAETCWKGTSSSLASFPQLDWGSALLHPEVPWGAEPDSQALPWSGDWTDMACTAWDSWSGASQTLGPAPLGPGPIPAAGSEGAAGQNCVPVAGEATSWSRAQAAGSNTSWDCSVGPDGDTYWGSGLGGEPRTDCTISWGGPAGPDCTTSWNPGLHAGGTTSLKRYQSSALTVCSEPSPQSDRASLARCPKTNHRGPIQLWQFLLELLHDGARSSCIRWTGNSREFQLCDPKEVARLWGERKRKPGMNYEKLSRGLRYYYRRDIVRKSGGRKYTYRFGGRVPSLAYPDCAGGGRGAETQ
Summary of the method: as §1

ELF3 = target: T5, ELF3 (Homo sapiens, UniProt P78545 1-371); conditions: protein: recombinant; tags: N-terminal GST; dsDNA, one strand shown
T5 sequence: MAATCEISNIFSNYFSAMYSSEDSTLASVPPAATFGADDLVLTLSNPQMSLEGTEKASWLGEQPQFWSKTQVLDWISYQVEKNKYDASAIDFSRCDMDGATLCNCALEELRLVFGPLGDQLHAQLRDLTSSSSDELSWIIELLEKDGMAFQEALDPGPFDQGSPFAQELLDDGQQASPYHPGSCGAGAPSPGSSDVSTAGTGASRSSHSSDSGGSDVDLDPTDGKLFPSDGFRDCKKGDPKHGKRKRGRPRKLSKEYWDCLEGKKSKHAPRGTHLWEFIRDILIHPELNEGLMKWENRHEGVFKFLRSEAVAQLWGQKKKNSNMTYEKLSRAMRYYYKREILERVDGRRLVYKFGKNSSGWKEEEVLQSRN
Summary of the method: as §1

CRX = CRX (Homo sapiens, UniProt O43186 1-299); conditions: protein: recombinant; tags: N-terminal GST; dsDNA, one strand shown
Sequence of CRX (O43186 whole entry): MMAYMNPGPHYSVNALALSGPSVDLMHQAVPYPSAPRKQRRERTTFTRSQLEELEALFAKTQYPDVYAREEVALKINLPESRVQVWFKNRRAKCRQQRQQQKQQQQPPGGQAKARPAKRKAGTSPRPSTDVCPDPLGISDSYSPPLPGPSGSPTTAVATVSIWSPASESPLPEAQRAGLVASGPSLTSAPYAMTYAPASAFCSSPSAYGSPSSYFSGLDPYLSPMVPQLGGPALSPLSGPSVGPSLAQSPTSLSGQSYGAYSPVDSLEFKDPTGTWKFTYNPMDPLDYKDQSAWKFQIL
Summary of the method: as §1

ETV1 = ETV1 (Homo sapiens, UniProt P50549 1-477); conditions: protein: recombinant; tags: N-terminal GST; dsDNA, one strand shown
Sequence of ETV1 (P50549 whole entry): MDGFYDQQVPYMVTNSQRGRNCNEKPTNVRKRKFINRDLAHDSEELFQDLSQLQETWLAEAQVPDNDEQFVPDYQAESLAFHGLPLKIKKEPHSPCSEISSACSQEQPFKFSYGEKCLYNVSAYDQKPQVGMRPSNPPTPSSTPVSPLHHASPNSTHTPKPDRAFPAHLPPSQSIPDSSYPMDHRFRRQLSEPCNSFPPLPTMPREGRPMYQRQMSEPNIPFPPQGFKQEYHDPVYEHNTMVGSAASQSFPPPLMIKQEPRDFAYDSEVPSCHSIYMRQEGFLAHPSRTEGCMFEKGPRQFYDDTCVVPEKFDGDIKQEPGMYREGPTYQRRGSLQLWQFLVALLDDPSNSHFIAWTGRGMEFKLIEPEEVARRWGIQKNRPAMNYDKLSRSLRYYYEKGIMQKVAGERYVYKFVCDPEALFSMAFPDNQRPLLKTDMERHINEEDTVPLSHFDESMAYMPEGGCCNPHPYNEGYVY
Summary of the method: as §1

Sequence	binding signal (FEV)	binding signal (ETV5)	binding signal (HSF1)	binding signal (SPIC)	binding signal (ELF4)	binding signal (ELK4)	binding signal (ETV2)	binding signal (ELF3)	binding signal (CRX)	binding signal (ETV1)
TAAAAT	1.14 fold enrichment (6-mer frequency, TF over GST control)	1.22 fold enrichment (6-mer frequency, TF over GST control)	1.48 fold enrichment (6-mer frequency, TF over GST control)	1.19 fold enrichment (6-mer frequency, TF over GST control)	1.2 fold enrichment (6-mer frequency, TF over GST control)	1.2 fold enrichment (6-mer frequency, TF over GST control)	1.34 fold enrichment (6-mer frequency, TF over GST control)	1.27 fold enrichment (6-mer frequency, TF over GST control)	1.76 fold enrichment (6-mer frequency, TF over GST control)	1.22 fold enrichment (6-mer frequency, TF over GST control)
TACGTA	1.27 fold enrichment (6-mer frequency, TF over GST control)	1.37 fold enrichment (6-mer frequency, TF over GST control)	1.23 fold enrichment (6-mer frequency, TF over GST control)	1.27 fold enrichment (6-mer frequency, TF over GST control)	1.33 fold enrichment (6-mer frequency, TF over GST control)	1.3 fold enrichment (6-mer frequency, TF over GST control)	1.33 fold enrichment (6-mer frequency, TF over GST control)	1.4 fold enrichment (6-mer frequency, TF over GST control)	1.49 fold enrichment (6-mer frequency, TF over GST control)	1.4 fold enrichment (6-mer frequency, TF over GST control)
CCTCCC	1.59 fold enrichment (6-mer frequency, TF over GST control)	1.55 fold enrichment (6-mer frequency, TF over GST control)	1.12 fold enrichment (6-mer frequency, TF over GST control)	1.65 fold enrichment (6-mer frequency, TF over GST control)	1.66 fold enrichment (6-mer frequency, TF over GST control)	1.3 fold enrichment (6-mer frequency, TF over GST control)	1.71 fold enrichment (6-mer frequency, TF over GST control)	1.36 fold enrichment (6-mer frequency, TF over GST control)	1.21 fold enrichment (6-mer frequency, TF over GST control)	1.36 fold enrichment (6-mer frequency, TF over GST control)
TACGCG	1.11 fold enrichment (6-mer frequency, TF over GST control)	1.21 fold enrichment (6-mer frequency, TF over GST control)	1.17 fold enrichment (6-mer frequency, TF over GST control)	1.12 fold enrichment (6-mer frequency, TF over GST control)	1.12 fold enrichment (6-mer frequency, TF over GST control)	1.25 fold enrichment (6-mer frequency, TF over GST control)	1.21 fold enrichment (6-mer frequency, TF over GST control)	1.19 fold enrichment (6-mer frequency, TF over GST control)	1.24 fold enrichment (6-mer frequency, TF over GST control)	1.23 fold enrichment (6-mer frequency, TF over GST control)
